In PubChem BioAssay (NCI):
This is part of a sample that, as a whole, favours compounds with a hit. Of some 79,000 tested, about 15% had one in any assay. Unmarked numbers belong to inactive results. Active and inactive are the calls of the source. Cut-off read from the data, not from the text of the source: active = growth inhibition above about 70%; inactive = the rest.

Tests used:
[1] = NCI Yeast Anticancer Drug Screen. Data for the rad50 strain (AID 155);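 note: 0% = growth of vehicle-only cultures of the same strain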; details: S. cerevisiae rad50 strain growth inhibition, stronger effect = higher value
Method in brief: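 Relative growth inhibition (compound vs vehicle) was measured in yeast with a defined repair-gene alteration.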

[2] = NCI Yeast Anticancer Drug Screen. Data for the mec2-1 strain (AID 157); details: S. cerevisiae mec2-1 strain, stronger effect = higher value
Method in brief: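 Vehicle-treated cultures served as reference for growth inhibition of compound-exposed mec2-1 yeast.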

[3] = NCI Yeast Anticancer Drug Screen. Data for the sgs1 mgt1 strain (AID 161);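 note: 0% = growth of cultures given vehicle only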; details: S. cerevisiae sgs1 mgt1 strain, stronger effect = higher value
Method in brief: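 Inhibition of yeast growth, normalised to vehicle-treated controls, is reported for a strain bearing genetic alterations in DNA damage repair.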

[4] = NCI Yeast Anticancer Drug Screen. Data for the cln2 rad14 strain (AID 165);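 note: 0% = growth equal to vehicle treated cultures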; details: S. cerevisiae cln2 rad14 strain, stronger effect = higher value
Method in brief: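 Each compound was tested on cln2 rad14 yeast. Inhibition of growth was calculated against vehicle-exposed controls.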

[5] = NCI Yeast Anticancer Drug Screen. Data for the bub3 strain (AID 167); details: S. cerevisiae bub3 mutant strain, stronger effect = higher value
Method in brief: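 Screening used yeast with an engineered genetic alteration affecting cell cycle control. Compound-exposed cultures were compared with vehicle cultures, and reduced growth was taken as inhibition.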

[6] = NCI Yeast Anticancer Drug Screen. Data for the mlh1 rad18 strain (AID 175); details: S. cerevisiae mlh1 rad18 strain growth inhibition, stronger effect = higher value
Method in brief: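 Vehicle-treated cultures served as the reference for growth inhibition in a yeast strain carrying DNA damage repair alterations exposed to each compound.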

[7] = at 5.0 µM (retest, dose inferred, filed as 0.5)
[8] = at 50.0 µM (retest, dose inferred, filed as 5.0)

Row | Structure (SMILES) | growth inhibition [1, 7] | growth inhibition [1, 8] | growth inhibition ([1]; at 50.0 µM) | growth inhibition [2, 7] | growth inhibition [2, 8] | growth inhibition ([2]; at 50.0 µM) | growth inhibition [3, 7] | growth inhibition [3, 8] | growth inhibition ([3]; at 50.0 µM) | growth inhibition [4, 7] | growth inhibition [4, 8] | growth inhibition ([4]; at 50.0 µM) | growth inhibition [5, 7] | growth inhibition [5, 8] | growth inhibition ([5]; at 50.0 µM) | growth inhibition [6, 7] | growth inhibition [6, 8] | growth inhibition ([6]; at 50.0 µM)
1 | COc1ccc([N+](=O)[O-])cc1Nc1c2ccccc2nc2ccccc12 | 6% | 69% | 80.8% (active) | 17% | 70% (active) | 64.2% | 0% | 58% | 49% | -2% | -16% | 37.5% | -1% | 49% | 46.5% | 1% | 6% | 41%
2 | Cc1ccc(C(=O)C(CCC#N)(CCC#N)CCC#N)cc1 | -8% | -5% | -13.7% | -8% | -17% | -0.25% | -1% | -11% | 8.85% | -15% | -3% | -6.25% | 12% | 15% | 1.1% | 4% | -6% | 4.3%
3 | CC(=O)/C(=C\c1ccc(Cl)cc1Cl)C(=O)CCN(C)C | 4% | 99% (active) | 97.5% (active) | -3% | 99% (active) | 99.3% (active) | 11% | 99% (active) | 97.3% (active) | 4% | 98% (active) | 76% (active) | -1% | 98% (active) | 98% (active) | 1% | 98% (active) | 98.8% (active)
4 | Cc1c(N)ccc(O)c1C | 1% | 46% | 87.7% (active) | -1% | 30% | 90.9% (active) | -2% | 37% | 43.2% | -3% | 17% | 86.3% (active) | 1% | 41% | 96.8% (active) | 1% | 35% | 96.6% (active)
5 | O=C(Nc1ccc(Cl)cc1)Nc1nnc2nc(C(C(=O)/C=C/c3ccccc3)c3nc4nnc(NC(=O)Nc5ccc(Cl)cc5)n4[nH]c3=O)c(=O)[nH]n12 | -8% | 11% | 48.5% | -7% | -3% | 48% | 4% | 2% | 46.6% | -8% | 2% | 28.6% | -11% | 7% | 39.5% | -6% | 8% | 63.2%
6 | CCOC(=O)C(NC(C)=O)[CH](c1ccccc1)[Sn]([c]1ccccc1)([c]1ccccc1)[c]1ccccc1 (configuration not stated) | 3% | 92% (active) | 94.4% (active) | -7% | 96% (active) | 97.5% (active) | -10% | 95% (active) | 99.1% (active) | -19% | 92% (active) | 94% (active) | -13% | 96% (active) | 96.2% (active) | 2% | 95% (active) | 96.7% (active)
7 | CC1CCCC(CCN(C)CCC2CCCCC2)CC1 (configuration not stated) | 21% | 98% (active) | 99.3% (active) | 9% | 99% (active) | 99.2% (active) | 35% | 99% (active) | 99.4% (active) | 21% | 97% (active) | 99.1% (active) | 7% | 79% (active) | 99% (active) | 45% | 98% (active) | 99.1% (active)
8 | CC(CN(C)C)C(/C=C/c1ccc(Cl)cc1)=N\NC(=O)c1ccccc1 (configuration not stated) | 3% | 15% | 17.6% | 2% | 12% | -4.45% | 1% | -3% | -15.3% | 2% | 6% | -1.65% | -3% | -10% | -11.9% | 3% | -36% | 27.2%
9 | Oc1cc(Br)cc2cccnc12 | 99% (active) | 99% (active) | 87.7% (active) | 98% (active) | 99% (active) | 92% (active) | 98% (active) | 99% (active) | 84.3% (active) | 99% (active) | 99% (active) | 89.5% (active) | 99% (active) | 99% (active) | 88.7% (active) | 99% (active) | 99% (active) | 83.8% (active)
10 | CC(CN(C)C)C(=O)/C=C/c1c(Cl)cccc1Cl (configuration not stated) | 2% | 88% (active) | 86.7% (active) | 8% | 96% (active) | 46.4% | 11% | 94% (active) | 90.2% (active) | 2% | 44% | 29.4% | -1% | 92% (active) | 74.9% (active) | 3% | 97% (active) | 96.5% (active)
11 | NS(=O)(=O)c1ccc(Nc2c3ccccc3nc3c(C(=O)NC(CO)(CO)CO)cccc23)cc1 | -14% | 24% | 18.9% | -11% | -10% | -1% | -5% | -13% | 15.3% | 25% | -10% | 45.5% | -9% | -8% | 12.9% | -14% | 9% | 15.9%
12 | COc1cccc(/C=C/C(C)=O)c1OC | 2% | 35% | 76% (active) | 4% | 8% | 13.9% | -1% | 3% | 24.5% | -4% | 4% | 21.9% | -2% | -1% | 5.2% | -4% | 7% | 37.5%
13 | O=C(O)/C=C/C(=O)Nc1cc2c(cc1Br)-c1ccccc1C2Br (configuration not stated) | 8% | 77% (active) | 9.15% | 1% | 38% | 40.9% | 3% | 69% | 7.45% | -1% | 27% | 38.1% | -12% | 71% (active) | -3.8% | 4% | 81% (active) | 11.2%
14 | O=[N+]([O-])c1c(Cl)c(Cl)c(O)c(Cl)c1Cl | 55% | 80% (active) | 76.5% (active) | 44% | 83% (active) | 78.7% (active) | 75% (active) | 87% (active) | 90% (active) | 31% | 64% | 30.9% | 55% | 75% (active) | 78.2% (active) | 32% | 89% (active) | 70.8% (active)
15 | COc1cc(C=O)c(C=O)cc1OC | 8% | 74% (active) | 69.9% | 6% | 40% | 50.2% | 3% | 79% (active) | 52.5% | 9% | 84% (active) | 89.2% (active) | 5% | 87% (active) | 73.5% (active) | 16% | 87% (active) | 74.5% (active)
16 | COc1ccc(Oc2c(OC)cc(NCCCCCNC(C)C)c3ncccc23)cc1 | 26% | 72% (active) | 91.9% (active) | 13% | 52% | 67.9% | 37% | 85% (active) | 93.7% (active) | 19% | 48% | 57.8% | 29% | 69% | 81% (active) | 19% | 52% | 89.8% (active)
17 | CCc1scc(C)[n+]1CC(=O)c1cccc([N+](=O)[O-])c1 | -1% | 15% | -6.25% | -10% | 3% | -2.9% | 11% | 2% | -4.4% | 12% | 18% | 17.6% | 12% | 25% | 8.95% | 19% | 22% | -1.95%
18 | O=[N+]([O-])c1ccc(O)c(-c2ccccc2)c1 | 3% | 99% (active) | 99.3% (active) | -31% | 99% (active) | 99.7% (active) | 6% | 99% (active) | 98.8% (active) | 6% | 99% (active) | 98.7% (active) | -2% | 98% (active) | 99.2% (active) | 5% | 99% (active) | 99.2% (active)
19 | Cc1ccc(C(=O)C(CN(C)C)CN(C)C)cc1C | 29% | 83% (active) | 87.6% (active) | 12% | 90% (active) | 90.2% (active) | 9% | 88% (active) | 90.1% (active) | 24% | 51% | 58.1% | 20% | 94% (active) | 87.5% (active) | 14% | 91% (active) | 87.8% (active)
